Pf growth 96h: P. falciparum growth inhibition at 96 hour, primary screen for plastid delayed-death inhibitors. P. falciparum luciferase reporter growth, 96 h. Potency, µM (doses to about 28.7 µM), without a hit: at the highest dose activity change, negative = inhibition, usual class: inhibitors. 320,000 tested, 6.9% active. AID 504834; further: potency means the concentration at half of the fitted maximal effect; on the % scale 0 is the no-effect control and ±100 the full control effect
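Compounds incubated with erythrocytes infected by luciferase-expressing P. falciparum (2% hematocrit, 0.05% parasitemia final) for 96 hours, 37 C in 5% CO2. Growth inhibition scored as decreased luciferase luminescence.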
Pf growth 48h: P. falciparum growth inhibition at 48 hours (one generation); P. falciparum luciferase growth in erythrocytes, 48 h; 310,000 tested, 5.9% active; Potency, µM (series often up to 28.7 µM), for inactives: at the top dose activity change, negative = inhibition, actives largely listed as inhibitors; further: potency means the concentration at half of the fitted maximal effect; on the % scale 0 is the no-effect control and ±100 the full control effect
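Growth was read as firefly luciferase luminescence after a 48 h, 37 C, 5% CO2 exposure of compounds to reporter-bearing P. falciparum cultures (0.1% parasitemia, 2% hematocrit final) in Albumax-supplemented RPMI 1640.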
NS1 function inh: inhibitors of influenza NS1 protein function; Potency, µM (top dose mostly 46.1 µM), inactives show at the top dose activity, positive = more growth; 270,000 tested, 0.4% active; AID 2326; calls by dose curve; further: potency means the concentration at half of the fitted maximal effect; actives are rising curves; nearly all actives have a fitted effect of over 50% in size
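In this qHTS, NS1 from influenza A is expressed in budding yeast, where it slows growth. Cells are switched from glucose to 2% galactose medium (pH 6.0, -URA), treated with compound, and growth recovery is read at OD600.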
Shiga inhibitor: Shiga toxin inhibition | Vero cells, Shiga toxin protein synthesis inhibition reporter | inhibition, % at 38.7 µM | 290,000 tested, 9.2% active; in the data active means inhibition mostly above about 28%, no sharp cut-off; inactive means mostly below about 43%; further: 0% is about no effect
Cycloheximide cs: counter-screen hit for Shiga toxin inhibitors, cycloheximide; max response, %; 300,000 tested, 12% active; cell reporter, cycloheximide protein synthesis inhibition counterscreen; AID 2314; in the data active means max response mostly above about 13%, no sharp cut-off; inactive means mostly below about 14%; further: read at 38.3 µM for the half of the compounds with a filed dose; 0% is about no effect
Active calls of the source: *; i = inactive; ? = inconclusive; . = no result given; [ ] = dose if it differs, or a comment. Only some compounds are listed: those with a hit (about 21% of all), similar ones and a draw of the others. Unless noted, the call rests on the fitted dose curve; in most records, active means well fitted inhibition curve with a large enough effect; inconclusive means small, poorly fitted or top-dose-only effect, or another doubt; inactive means no such curve, though single readings can be large or run the other way.

SMILES	Pf growth 96h	Pf growth 48h	NS1 function inh	Shiga inhibitor	Cycloheximide cs
CCCN(C(=O)Cn1c(C(F)(F)F)nc2ccccc21)C1CCS(=O)(=O)C1 (centres undefined)	-15.5%	-0.6%	.	.	.
C=CCn1c(SCC(=O)N2CCOCC2)nnc1C(C)NC(=O)c1ccccc1 (centres undefined)	?	32.1%	-7.6%	-11.9	-1.1
COc1ccccc1/C=N/NC(=O)c1ccc(C)nc1	?	3.4%	9.6%	-8.7	9.1
O=S(=O)(Nc1cccc2cccnc12)c1ccc2ccccc2c1	.	.	.	-7.5	15.2
CCOC(=O)c1ccc(Nc2nc(=O)c3cccnc3s2)cc1	38.3%	2.7%	-7.0%	22.3	21.8*
C[C@@H]1NC(=O)c2cc([N+](=O)[O-])cc(I)c2OCC[C@@H](C(N)=O)NC(=O)[C@H](CCC(=O)O)NC1=O	9.2%	4.3%	17.0%	-14.9	-3.5
COc1ccc(CN(C(=O)c2cnccn2)C(C(=O)Nc2ccc(F)cc2)c2ccccc2)cc1 (centres undefined)	4.3%	?	-4.2%	11.9	-1.8
O=C1/C(=C\c2ccc(Br)o2)SC(=Nc2ccccc2)N1c1ccccc1	9.28µM*	?	2.6%	-26.9	1.2
Cc1cccc(C)c1NC(=S)N/N=C/c1ccc(OCCC(C)C)cc1	3.29µM*	.	5.3%	-9.7	9.6
CCCCOc1ccc(NC(=O)c2cc(F)c(F)cc2Cl)cc1	?	-14.5%	-9.7%	22.2	10.0
O=C(Cc1nn[nH]n1)Nc1ccc(F)cc1F	26.1%	60.8%	1.4%	-5.5	-0.7
COc1ccccc1C(C)Nc1ccc(S(=O)(=O)N2CCN(C)CC2)cc1[N+](=O)[O-] (centres undefined)	16.5µM*	11.7µM*	.	.	.
Cc1ccc(NC(=O)c2cccc(NC(=O)/C=C/c3ccco3)c2)cc1C	?	-22.6%	8.2%	136.8*	57.2*
CCCn1c2ccccc2c2cnn(CC(=O)NCCCN3CCN(c4ccccc4)CC3)c(=O)c21	0.329µM*	7.6%	-8.2%	1.5	-2.9
Cc1cccc(N/N=C2/COC(C)(C)CC2=O)c1	186.5%	266.0%	3.3%	132.8*	77.6*
CCN(CC(=O)Nc1ccc(NC(C)=O)cc1)C(=O)C1CCCC1	-0.5%	?	.	.	.
CCn1nc(-c2cccs2)nc2c(=O)n(C)c(=O)nc1-2	.	-9.8%	-204.4%	25.6*	26.0*
CC(C)c1cccc(C(C)C)c1NC(=O)Cn1c(=O)cnc2ccccc21	?	0.0%	-9.7%	-13.5	-0.7
CCN(CC)S(=O)(=O)c1cccc(-c2cn3cccnc3n2)c1	14.7µM*	4.15µM*	2.2%	-4.8	-1.5
CCN(CC)C(=O)Cn1cc(C(=O)C(=O)NCCCN2CCCCC2)c2ccccc21	-27.9%	-7.0%	-0.4%	-12.2	-4.9
COc1cc(OC)cc(C(=O)N[C@H](C(=O)OCC(=O)Nc2ccc(F)c(F)c2)C(C)C)c1	-7.0%	-7.5%	-24.3%	2.0	-2.4
CC1CCN(C(=O)/C=C/c2ccc(C(C)(C)C)cc2)CC1	0.8%	16.4%	-10.6%	21.0*	39.1*
CC(C)CNC(=O)COC(=O)c1cc(S(=O)(=O)N(C)C)ccc1N1CCCC1	44.8%[1.15 µM]	-27.5%	-0.3%	-5.1	-1.4
Cc1cc(NC(=O)c2cccc(F)c2)ncc1NC(=O)c1ccco1	.	.	-13.4%	50.1	21.2*
Cc1ccccc1Nc1nc(N)nc(COC(=O)c2ccc(O)cc2)n1	2.62µM*	?	4.9%	-4.3	20.4*
SMILES	Pf growth 96h	Pf growth 48h	NS1 function inh	Shiga inhibitor	Cycloheximide cs
CC(=O)c1ccc2c(c1)N(C)c1ccccc1S2	9.8%	22.7%	-3.1%	15.4*	15.2*
Cc1cnc(NC(=O)CSc2nnc(N)s2)s1	9.0%	23.7%	-0.5%	10.3	9.7
CCCOC(=O)Nc1nc2ccccc2o1	125.9%	130.0%	-9.4%	143.6*	25.9*
COc1ccc(C)cc1Nc1n[n+](-c2ccccc2)c(-c2ccc(NC(C)=O)cc2)s1	?	?	16.4%	0.4	2.3
CN(C)S(=O)(=O)c1ccc(NC(=O)c2cc3ccccc3o2)cc1	13.1µM*	-11.7%	-11.0%	130.2*	20.5*
CCOC(=O)Nc1ccc(OC)c([N+](=O)[O-])c1	-0.2%	14.7µM*	.	-6.6	6.1
COc1cccc(NC(=O)Nc2cc(C(=O)NC(C)C)ccc2N2CC3CC(C2)c2cccc(=O)n2C3)c1 (centres undefined)	-9.3%	11.7µM*	-4.0%	-1.9	20.6
CCOCCCNC(=O)C(c1ccc(OC)cc1)N(Cc1ccc2c(c1)OCO2)C(=O)c1ccccc1O (centres undefined)	-40.3%	?	.	-7.4	7.0
O=C(Nc1cccc(NC(=O)c2ccc(Cl)cc2)n1)c1ccc(Cl)cc1	?	6.3%	1.7%	-35.0	1.2
Cc1ccc2c(c1)-c1cc(C)nn1C(c1ccc3c(c1)OCO3)N2 (centres undefined)	?	-21.9%	-52.4%	28.5	16.0*
COC(=O)c1c(C)[nH]c(C(=O)NCc2ccco2)c1C	58.7%	323.1%	.	22.6	20.2
c1ccc(-c2cc(-c3nc(-c4cccnc4)no3)c3ccccc3n2)cc1	?	19.1%	-26.8%	-6.3	-0.5
O=C(c1ccc(CS(=O)c2cccc(Cl)c2)o1)N1CCCCCC1 (centres undefined)	?	4.7%	3.5%	36.3	3.6
O=C(CSc1nnnn1Cc1ccccc1)Nc1ccc2c(c1)OCCO2	4.3%[5.75 µM]	20.9%	-8.9%	65.0	23.0*
Oc1ccc(/C=N/Nc2ccc3ccccc3c2)c(O)c1	?	?	.	44.3*	30.7*
Cc1ccc(C(=O)CNc2ccc(Br)cc2)cc1	0.0%	31.7%	-13.7%	44.0*	10.2
CCN(CC)S(=O)(=O)c1cccc(C(=O)N[C@@H](C)c2nc3ccccc3[nH]2)c1	?	?	.	-0.6	3.4
Cn1c(CSCc2ccc(Cl)cc2)n[nH]c1=S	34.2%	-10.3%	-3.7%	-3.5	-0.9
O=C(N[C@@H](Cc1ccccc1)C(=O)O)c1cccnc1	2.94µM*	.	?	-4.9	-9.1
Cn1c2ccccc2c2nnc(SCc3nnc(-c4ccccc4)o3)nc21	4.15µM*	9.4%	1.1%	-14.1	-2.7
O=S(=O)(c1ccc(-c2ccon2)s1)N1CCN(c2ccccn2)CC1	?	?	7.4%	6.4	2.7
COC(=O)c1ccc(C2C(C(=O)c3ccc(C)o3)=C(O)C(=O)N2c2cc(C)on2)cc1 (centres undefined)	?	0.3%	11.8%	-0.6	2.9
CCOP(=O)(OCC)C(NC(=O)Nc1ccc(Cl)cc1)C(=O)N(CC)CC (centres undefined)	45.7%	34.9%	-5.5%	-13.3	1.7
C#CCOCCOCCOCCNc1nc(N2CCN(C(=O)CCCCCCCCCCNC(=O)[C@@H](CCSC)n3cc(CCO)nn3)CC2)nc(N2CCN(C(=O)CCCCCCCCCCNC(=O)[C@H](CO)n3cc(CCCCCN)nn3)CC2)n1	?	1.04µM*	.	.	.
CCOC(=O)c1cc2cc3ccccc3cc2[nH]1	i	i	-0.4%	150.2*	54.1*

Bioassay records as filed in PubChem BioAssay.
